# Screening results from PubChem BioAssay.
# HT1080 IDH1KD tx – HT-1080 IDH1 knockdown cell toxicity (counter line); HT-1080 IDH1 knockdown viability, ATP luminescence, 48 h; Potency, µM (doses to about 46.1 µM), for inactives: top-dose activity, negative = toxicity, usual class: cytotoxic; actives 2% (n = 360,000);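 further: 0% = DMSO wells and -100% = cell-free medium wells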
#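 Knockdown cells (IDH1KD HT-1080) received compounds 2 h after plating at 750 cells/well and were kept 48 h at 37 °C in 5% FBS RPMI. A CellTiter-Glo luminescence read gave % activity for curve fitting.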
# KB-3-1 cytotox – KB-3-1 parental cell cytotoxicity | KB-3-1 viability, CellTiter-Glo ATP luminescence, 72 h | Potency, µM (titrated, usually from 46.1 µM), hits mostly cytotoxic | actives 1.4% (n = 400,000) | AID 1347075; further: on the % scale 0 is the no-effect control and ±100 the full control effect; nearly all actives have a fitted effect of over 60% in size
#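 Multi-concentration cytotoxicity screen in KB-3-1 cells grown in DMEM lacking phenol red with 10% FBS. After 72 h at 37 °C with compound, ATP-dependent luminescence was recorded.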
# HT1080-NT tox – kills 2HG-producing HT-1080-NT fibrosarcoma cells; HT-1080-NT fibrosarcoma viability, CellTiter-Glo ATP luminescence, 48 h; Potency, µM (top dose mostly 46.1 µM), for the others: at the highest dose activity, negative = less viability, usual class: cytotoxic; actives 1.6% (n = 360,000); AID 686970;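 further: NT is the 2HG producing partner of a matched IDH1 knockdown line; 0% = DMSO-treated cells and -100% = media-only wells without cells; nearly all actives have a fitted effect of over 55% in size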
#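 Viability by CellTiter-Glo luminescence after 48 h compound exposure at 37C of HT-1080-NT cells (750/well, RPMI, 5% FBS). % activity scaled between DMSO wells and medium-only wells, then curve-fitted and categorized by curve class.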
# KB-V1 cytotox – KB-V1 MDR subline cytotoxicity | KB-V1 MDR cells viability, CellTiter-Glo, 72 h | Potency, µM (titrated, usually from 46.1 µM), usual class: cytotoxic | actives 3.4% (n = 400,000) | AID 1347076; further: on the % scale 0 is the no-effect control and ±100 the full control effect; nearly all actives have a fitted effect of over 60% in size
#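 Cytotoxicity toward P-gp-expressing KB-V1 cells was determined as loss of CellTiter-Glo luminescence after 72 h at 37 degrees C. Compounds were tested in quantitative HTS format across a concentration range, with curves fitted to normalized data.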
# SW480 rereplic – induces DNA re-replication in SW480 colon adenocarcinoma cells; SW480 DNA re-replication, Hoechst DNA content imaging, 48 h; Potency, µM (titrated, usually from 46.1 µM), inactives show top-dose re-replication activation, hits mostly activators; actives 1.8% (n = 340,000); AID 624297; further: % of control where 0% means no effect; nearly all actives have a fitted effect of over 55% in size
#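 Treated cells incubate 48 hr (37 C, 5% CO2), are stained 40 min with Hoechst, and nuclear fluorescence is enumerated; a rise in nuclei with high DNA signal marks re-replication.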
# MCF10A rereplic – inducers of DNA re-replication in MCF 10A breast cells. actives 2.9% (n = 350,000). MCF 10A DNA re-replication, Hoechst nuclear intensity, 48 h. Potency, µM (top dose mostly 46.1 µM), for the others: at the top dose activity, positive = re-replication, usual class: activators; further: % of control where 0% means no effect; nearly all actives have a fitted effect of over 50% in size
# An asterisk follows results filed as active; i = inactive; ? = inconclusive; nt = no result given; ! = a repeat was not active; [ ] = remark or other dose. A selection: hits, their analogues and other compounds. The true share with any hit is near 7.9%. The call rests on the fitted dose curve; in most records, active means well fitted curve in the direction sought with a large enough effect; inconclusive means small, poorly fitted or top-dose-only effect, or another doubt; inactive means no such curve, though single readings can be large; an effect the other way counts as inactive or inconclusive. Potency means the concentration at half of the fitted maximal effect.
SMILES,HT1080 IDH1KD tx,KB-3-1 cytotox,HT1080-NT tox,KB-V1 cytotox,SW480 rereplic,MCF10A rereplic
COc1ccc(OC)c(NC(=O)c2cn3c4c(ccc(Cl)c4c2=O)OC(C)C3)c1 (stereo not given),nt,i,nt,i,nt,nt
COCC(=O)N/N=C/c1c(C)[nH]n(-c2ccccc2)c1=O,-18.5%,i,-3.7%,i,?,3.3%
CCOC(=O)C1CCN(S(=O)(=O)Cc2ccccc2)C1=O (stereo not given),-0.8%,i,-3.3%,i,-3.6%,-1.2%
CN(C)S(=O)(=O)c1cccc(NC(=O)CSc2nnnn2-c2ccccc2)c1,-3.4%,i,?,10.3µM*,-37.1%,5.8%
COc1ccc(NC(=O)CSc2nc3c(sc4ccccc43)c(=O)n2CCCN2CCCC2)cc1,?,i,?,i,?,?
CN(C)c1ccc(NC(=O)/C=C/c2c(Cl)cccc2Cl)cc1,?,?,?,13µM*,6.2%,16.4µM*
CCc1nc(CN2CCCC(C(=O)Nc3ccc(-c4cccc(OC)c4)cc3)C2)c(C)[nH]1 (stereo not given),-25.2%,i,-17.1%,i,nt,nt
CS(=O)(=O)c1cccc(C(=O)Nc2cccc(S(=O)(=O)N3CCCC3)c2)c1,-15.2%,i,-20.4%,i,-62.7%,29.8%
Cc1ccc(-c2c(C(=O)NCc3ccc(F)cc3)oc(=O)c3ccccc23)cc1,-2.8%,i,-2.1%,16.4µM*!,0.2%,8.6%
CCOc1ccc(NC(=O)CCN2CCN(c3ccccc3OC)CC2)cc1,-3.7%,i,0.4%,i,1.2%,-11.6%
CCC(c1nnc(SC(C)C(=O)NC2CC2)n1-c1ccc(OC)cc1)N(C)C (stereo not given),21.1%,i,4.1%,?,-4.0%,0.4%
COc1cc(C(=O)N=c2sccn2C)c([N+](=O)[O-])cc1OC,-1.4%,i,12.4%,i,-14.6%,0.1%
CC(C)Oc1ccc(CNC(=O)c2ccc3c(c2)N(C)C(=O)C2CCCCN32)cc1 (stereo not given),nt,i,nt,i,nt,nt
CCOC(=O)c1c(S(=O)(=O)N2CCCC(C(=O)Nc3ccc(OCC)cc3)C2)c(C)n(C)c1C (stereo not given),nt,i,nt,i,nt,nt
CC(=O)Nc1ccc(-c2ccnc3c2CC(C)(C(=O)Nc2cccc(OC(F)(F)F)c2)O3)cc1 (stereo not given),?,?,25.9µM*,?,nt,nt
Cc1ccnn1CCSCC(=O)O,15.2%,i,-1.8%,i,0.1%,20.6µM*
Cc1sc2nc(CN3CCOCC3)nc(N3CCOCC3)c2c1C,3.2%,i,11.6%,?,-1.7%,1.3%
Cc1ccccc1NC(=O)c1ccc([N+](=O)[O-])o1,25.9µM*,i,-25.4%,i,?,14.6µM*
Clc1cccc(-c2ccc3ncnc(NCc4cccs4)c3c2)c1,nt,i,nt,i,-7.1%[9.22 µM],?
COc1cccc(NC(=O)N2CCCC(C(=O)Nc3ccccc3OC)C2)c1 (stereo not given),13.6%,i,7.8%,20.6µM*,4.1%,-0.8%
Cc1ccc(-n2ncc3c(SCc4cccc(C)c4)ncnc32)cc1,?,i,?,i,-0.6%,1.3%
CC1(C)N=C(N)N=C(N)N1c1ccc(OCC(=O)N2CCOCC2)cc1,6.51µM*,?,23.1µM*,i,nt,nt
CCOc1ccc(NC(=S)Nc2cc(-c3ccccc3)[nH]n2)cc1,-29.8%,i,-18.0%,14.6µM*,4.3%,-5.1%
NC(Cc1ccccc1)c1csc(Nc2ccc(C(=O)NCCCO)cn2)n1 (stereo not given),15.3%,i,-4.5%,i,nt,nt
Cc1cc2cc(C(c3nnnn3CC3CCCO3)N3CCCc4ccccc43)c(=O)[nH]c2cc1C (stereo not given),11.2µM*,?,?,20.6µM*,?,?
SMILES,HT1080 IDH1KD tx,KB-3-1 cytotox,HT1080-NT tox,KB-V1 cytotox,SW480 rereplic,MCF10A rereplic
C#CCN(C[C@@H]1[C@@H](OC(=O)NCc2ccco2)[C@@H](OC(=O)NCc2ccco2)Cn2c(=O)n(CCCCCC)c(=O)n21)S(=O)(=O)c1ccc(C)cc1,-5.8%,?,-2.8%,i,nt,nt
CCCCSc1cnn(-c2ccccc2)c(=O)c1SCCCC,-13.1%,18.4µM*,?,18.4µM*,?,?
COc1cccc2sc3cc(NCCCN4CCOCC4)ccc3c(=O)c12,9.0%,i,2.6%,i,28.9%,18.4µM*
COC(=O)c1cc(S(=O)(=O)NCC2CCN(Cc3cccc(Cl)c3)CC2)c[nH]1,12.0%,i,0.6%,i,-11.8%,-3.4%
COc1ccc2cc3cc(C(=O)Nc4cc(OC)c(OC)c(OC)c4)oc3nc2c1,-0.7%,i,3.0%,i,2.3%,20.4%
O=C(/C=N/NC(=O)c1ccccc1Br)c1ccccc1,-8.2%,i,-3.2%,i,-9.6%[1.84 µM],-28.0%
CCOC(=O)CCCSc1nc(-c2ccc3c(c2)OCO3)cc(C(F)(F)F)c1C#N,-4.7%,i,-17.6%,i,?,0.6%
COc1cccc(N2C(N)=NC(N)=NC2(C)C)c1,2.31µM*,?,6.51µM*,i,-0.9%,?
Nc1ccc(C(=O)N2CCCC2)cc1,12.5%,i,8.4%,i,-2.9%,-1.5%
COc1ccc(/C=N/NC(=O)c2cc(-c3ccccc3OC(C)C)nc3ccccc23)cc1CN1CCOCC1,-24.3%,i,-20.2%,?,27.5%,8.2µM*
O=[N+]([O-])c1c(Nc2ccc(O)cc2)cc(Cl)c2nonc12,5.8µM*,i,9.2µM*,i,-15.7%,-8.3%
CCc1nc2c(OCc3cccc(Cl)c3)cccn2c1N(C)C(=O)c1ccncc1,-10.8%,i,12.7%,?,nt,nt
Cc1cccc(CSc2ncnc3c2cnn3Cc2ccccc2)c1,2.2%,?,6.4%,14.6µM*,12.9%,?
CCCc1nc2ccccc2n2c(-c3cccc(C)c3)c3c(=O)n(C)c(=O)n(C)c3c12,nt,i,nt,i,nt,nt
COc1ccccc1CNC(=O)c1ccc(Cl)c(NC2=NC3CS(=O)(=O)CC3S2)c1 (stereo not given),11.7%,i,-1.1%,i,-2.5%,-0.4%
CN1C/C(=C/c2ccncc2)C(=O)/C(=C/c2ccncc2)C1,-3.8%,i,-5.6%,i,23.1µM*,?
Cc1[nH]c2ccccc2c1CCNC(=O)c1ccc2c(c1[N+](=O)[O-])C(=O)c1ccccc1C2=O,?,i,-16.5%,16.4µM*,?,?
CCOC(=O)CNC(=O)CSc1ncnc2c1cnn2-c1ccc(Cl)cc1,-0.9%,i,-1.7%,i,-1.4%,0.1%
COc1ccc(N(C)C(=S)Nc2ccc3nc(C)c(C)nc3c2)cc1,26.3%,i,8.9%,13µM*,-9.8%,14.8%
Cc1nn(C)c(C)c1CNC(=O)c1nn2c(c1Cl)NC(c1cccs1)CC2C(F)(F)F (stereo not given),?,?,?,9.2µM*,-3.4%,-3.1%
CN1CCC(Nc2ncc3ncnc(Nc4ccc(F)c(Cl)c4)c3n2)CC1,nt,nt,nt,nt,13.3µM*,3.35µM*
O=C(NCc1ccc(F)c(F)c1)C1Cc2c(-c3ccc4c(c3)OCO4)ccnc2O1 (stereo not given),?,8.2µM*,?,4.11µM*,nt,nt
COc1ccc(N2CCN(c3oc(-c4ccco4)nc3C#N)CC2)cc1,3.1%,?,9.9%,14.6µM*,-8.7%,-5.6%
COc1cccc(CCNC(=O)c2c(O)nc3c(C)cccn3c2=O)c1,nt,i,nt,?,nt,nt
